# Laboratory results taken from PubChem BioAssay AID463173 (ICCB-Longwood Screening Facility, Harvard Medical School, 2010).
# Screen size: about 52,000 compounds; about 4,300 (8.3%) were called active. Many of the other results were omitted from the sample, so actives are more common in it than they were. Unmarked numbers belong to inactive results. No stated cut-off is given here; in the data, active means survival mostly below about 52% (no sharp cut-off); inactive means mostly above about 56%.
# Test system: DeltatarO mutant
# Assay: growth inhibition of S. aureus wild type versus tarO mutant, primary screen, teichoic acid synthesis inhibitors, RN4220, OD600 (AID 463173)
# Conditions: OD600, 18 h, hits give low values, screened at 18.75 µg/mL (by protocol)
row,Compound,survival
1,CCCCCn1c(=O)[nH]c2cc(C(=O)N3CCN(c4ccc(OC)cc4)CC3)ccc2c1=O,135%
2,CCCN1CCN(CCCNC(=O)c2ccc3c(c2)sc2nc(-c4ccc(OCC)cc4)cn23)CC1,28% (active)
3,Cc1ccc(CNC(=O)CCCN2C(=O)COc3ccc(C)cc32)cc1,85%
4,COc1ccc(C(=O)N2CC(=O)Nc3ccc(F)cc3C2c2ccc(F)cc2)c(OC)c1 (stereo unspecified),58%
5,CCOc1ccc(/C=C(\C#N)c2nc(-c3cc4ccccc4oc3=O)cs2)c(OCC)c1,81%
6,CCOC(=O)c1cnc2cc(C(F)(F)F)ccc2c1Nc1cc(C)ccc1OC,71%
7,CCOc1ccc(-n2c(=O)c3c(C)c(C)sc3n(Cc3ccc(C(C)(C)C)cc3)c2=O)cc1,52% (active)
8,CC(C)NC(=O)C1CCC(Cn2c(=O)c3sccc3n(CC(=O)Nc3ccccc3)c2=O)CC1 (stereo unspecified),74%
9,Cc1ccc(S(=O)(=O)NC2(C(F)(F)F)C(=O)Nc3c2c(=O)[nH]c(=O)n3-c2ccccc2)cc1 (stereo unspecified),89%
10,COC(=O)c1c(NC(=O)CCCOc2ccc(C(C)(C)C)cc2)sc2c1CCC(C)C2 (stereo unspecified),28% (active)
11,COc1ccc(-c2nc(CSCC(=O)NCCc3ccc(C)cc3)c(C)o2)cc1OC,56%
12,Cc1c(Cl)cccc1NC(=O)c1ccc(C(=O)Nc2cccc(Cl)c2C)cc1,81%
13,COc1ccc(-n2ncc(C(=O)NCc3ccco3)c2C2CCN(C(=O)OC(C)(C)C)CC2)cc1,83%
14,O=C1c2[nH]nc(-c3ccccc3O)c2C(c2ccc(Cl)cc2)N1Cc1ccco1 (stereo unspecified),-1% (active)
15,OC1COCc2nc3ccccc3n2C1 (stereo unspecified),57% (active)
16,CCOC(=O)c1ccccc1NC(=O)CSc1ncc(CO)n1Cc1ccc(C)cc1,77%
17,CC(=O)Nc1ccc(NC(=O)c2nc(S(=O)(=O)Cc3ccc(F)cc3)ncc2Cl)cc1,32% (active)
18,Cc1cc(C)c(/C=C/c2onc(C)c2S(=O)(=O)N2CCC(C(=O)NCc3ccco3)CC2)c(C)c1,90%
19,COC(=O)c1ccccc1NC(=O)c1cc2nc(-c3ccc(OC)cc3)cc(C(F)(F)F)n2n1,36% (active)

row,Compound,survival
1,Cc1nn(-c2nc3ccccc3[nH]2)c(N)c1-c1ccccc1,2% (active)
2,COc1cccc(NC(=O)CSc2nc(C)c(Cc3ccccc3)c(=O)[nH]2)c1,58%
3,CCc1ccc2c(c1)c(=O)c(C(=O)c1ccc(C)cc1)cn2CC(=O)Nc1ccc2c(c1)OCCO2,61%
4,CCCn1c(N2CCN(Cc3ccc(Cl)cc3)CC2)nc2ccccc21,91%
5,O=S1(=O)C=C(Sc2nc3ccccc3s2)c2ccccc21,4% (active)
6,COc1cccc(C(=O)Nc2ccc(Cl)c(-c3nc4ccccc4[nH]3)c2)c1,68%
7,CCOc1ccc2c(c1)c(=O)c(S(=O)(=O)c1ccc(C)cc1)cn2CC(=O)Nc1ccc(C)cc1,66%
8,Cc1ccc(Cl)cc1N1CCN(CCNC(=O)Nc2ccccc2Cl)CC1,77%
9,COc1ccc(NC(=O)CSc2nc(-c3ccco3)cc(C(F)(F)F)n2)cc1OC,63%
10,Cc1cc(C)cc(NC(=O)CCCn2c(=O)c3cccn3c3ccccc32)c1,59%
11,COCCN(Cc1cc2cc3c(cc2nc1Cl)OCO3)C(=O)Nc1ccccc1OC,92%
12,COc1ccccc1N1CCN(c2ncnc3c2cnn3-c2ccc(C)cc2)CC1,91%
13,Cc1oc(-c2cccc(Cl)c2)nc1CN1CCC(C(=O)NCCCN2CCN(c3cccc(Cl)c3)CC2)CC1,63%
14,Cc1cc(C(=O)NCc2ccccc2)c2c(C)nn(-c3cccc(F)c3)c2n1,55%
15,Cc1cccc2c1-c1sc(C(=O)NCCc3ccc(Cl)cc3)cc1CO2,86%
16,COCCNC(=O)Cn1nc(C)c2c(C)n(-c3ccc(C)cc3)nc2c1=O,135%
17,COc1cc(OC)c(NC(=O)NCc2ccc3c(c2)CCN3C(C)=O)cc1Cl,124%
18,CC(=O)c1cc(-c2ccc(F)cc2)n(CC(=O)NC2CCC(C)CC2)c1C (stereo unspecified),67%
19,CC(C)(C)NSc1nc2ccccc2s1,58% (active)

row,Compound,survival
1,Cc1ccc2nc(CSc3nnc(NC(=O)COc4ccccc4F)s3)cc(=O)n2c1,70%
2,Cc1ccc(-c2cc3c(N4CCN(c5cc(C)ccc5C)CC4)nccn3n2)cc1,68%
3,COc1ccc(C2=C(Nc3ccc(Br)c(C)c3)c3ccccc3C2=O)cc1,0% (active)
4,COc1ccccc1NS(=O)(=O)c1cn(C)c(C)n1,37% (active)
5,CCS(=O)(=O)N1CCc2cc(C(=O)Nc3cccc(C(C)=O)c3)ccc21,50%
6,CC(=O)NCCc1nc2ccccc2n1CCCCOc1ccc(Cl)cc1,61%
7,Cc1cc2cc(CN(CC3COCCO3)S(=O)(=O)c3ccc(F)cc3)c(=O)[nH]c2cc1C (stereo unspecified),103%
8,COC(=O)c1cc(-c2cocc2C=C(C#N)C#N)ccc1Cl,84%
9,c1ccc(N2CCN(c3ccccc3)C2c2cccs2)cc1,67%
10,CCN(c1cccc(C)c1)S(=O)(=O)c1cc2c(cc1C)n(C)c(=O)c(=O)n2C,85%
11,Cc1cccc(CCn2c(=O)c3ccccc3n(Cc3ccccc3C)c2=O)c1,72%
12,CC(C)(C)n1cnc2cc(NS(=O)(=O)c3ccccc3)ccc21,86%
13,CCc1cc(C(=O)NCc2ccc(F)cc2)no1,53%
14,CCC(=O)OC1=C(C(C)=O)N(Cc2ccccc2)S(=O)(=O)c2ccccc21,62%
15,CC(=O)OC(COc1ccccc1)Cn1cnc2cc(C)c(C)cc21 (stereo unspecified),140%
16,CCn1c(CNC(=O)C23CC4CC(CC(C4)C2)C3)nnc1SCC(=O)Nc1ccc(F)cc1,71%
17,COc1ccc2oc(=O)c(C(=O)Nc3ccc(C(=O)O)cc3)cc2c1,136%
18,CCC(Sc1nnc(-c2ccc(OC)cc2)c(-c2ccc(OC)cc2)n1)C(=O)Nc1cccc(OC)c1 (stereo unspecified),94%
